# This is a sample that favours compounds with a hit; in the whole collection about 9.2% have one here.
# HPGD inh: qHTS Assay for Inhibitors of HPGD (15-Hydroxyprostaglandin Dehydrogenase). 15-hydroxyprostaglandin dehydrogenase [NAD(+)] (Homo sapiens), P15428. purified HPGD, NADH fluorescence kinetic, PGE2 substrate. Potency, µM, usual class: inhibitors. hit rate 4.3% among 150,000. AID 894, 2007
# Target sequence (P15428 whole entry, looked up): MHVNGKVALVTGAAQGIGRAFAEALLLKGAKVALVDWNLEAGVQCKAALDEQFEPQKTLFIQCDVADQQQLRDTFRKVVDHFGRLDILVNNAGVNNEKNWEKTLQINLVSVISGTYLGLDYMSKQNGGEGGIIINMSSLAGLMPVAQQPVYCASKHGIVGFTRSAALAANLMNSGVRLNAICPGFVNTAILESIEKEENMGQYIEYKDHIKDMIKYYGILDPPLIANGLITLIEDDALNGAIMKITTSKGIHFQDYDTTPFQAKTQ
#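 NADH formation kinetics: reaction with 30 uM PGE2 and 1 mM NAD+ (final), 20 nM enzyme, Tris-HCl pH 8 with Tween 20, after 15 min compound preincubation at room temperature. Fluorescence change, last versus first of five reads.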
# ALDH1A1 block: qHTS Assay for Inhibitors of Aldehyde Dehydrogenase 1 (ALDH1A1) | AID 1030, 2008 | Potency, µM (highest dose often 75.3 µM), actives largely listed as inhibitors | hit rate 7.3% among 220,000 | Purified ALDH1A1, NADH fluorescence, propionaldehyde substrate
# Target sequence (P00352 whole entry, looked up): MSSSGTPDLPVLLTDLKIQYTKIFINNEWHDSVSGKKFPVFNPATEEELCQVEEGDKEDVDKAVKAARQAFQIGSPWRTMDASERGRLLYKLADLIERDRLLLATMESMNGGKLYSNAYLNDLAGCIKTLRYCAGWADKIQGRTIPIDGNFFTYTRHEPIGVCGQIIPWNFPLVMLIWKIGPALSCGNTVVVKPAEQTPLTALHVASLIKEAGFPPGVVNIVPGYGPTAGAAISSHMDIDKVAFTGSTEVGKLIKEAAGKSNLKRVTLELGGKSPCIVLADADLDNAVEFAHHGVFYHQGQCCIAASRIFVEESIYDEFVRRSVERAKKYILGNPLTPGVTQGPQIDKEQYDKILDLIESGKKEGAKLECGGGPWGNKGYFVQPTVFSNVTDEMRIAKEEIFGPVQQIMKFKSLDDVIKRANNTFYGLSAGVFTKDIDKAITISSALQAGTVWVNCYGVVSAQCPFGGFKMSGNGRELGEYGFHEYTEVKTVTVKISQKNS
# HTT ATP protect: qHTS Multiplex Assay to Identify Dual Action Probes in a Cell Model of Huntington: Cytoprotection (ATP) | PC12 HTT-Q103 induced, cytoprotection, ATP luminescence, 40 h | AID 1471, 2008 | Potency, µM (doses to about 56.4 µM), usual class: activators | hit rate 0.14% among 230,000; active = well fitted curve in the direction sought with a large enough effect; inconclusive = small, poorly fitted or top-dose-only effect, or another doubt; inactive = no such curve, though single readings can be large; an effect the other way counts as inactive or inconclusive; also: nearly all actives have a fitted effect of over 45% in size
#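 Compounds added alongside 100 nM tebufenozide, which induces toxic Q103 huntingtin exon 1-GFP in stable PC12 cells; surviving cells quantified by luminescent ATP measurement. Medium: phenol red-free DMEM, 5% equine and 5% calf serum.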
# HTT aggregate: qHTS Multiplex Assay to Identify Dual Action Probes in a Cell Model of Huntington: Aggregate Formation (GFP); PC12 HttQ103-GFP aggregates, Acumen cytometry, 40 h; Potency, µM (top dose mostly 46.1 µM), usual class: inhibitors; hit rate 1.1% among 220,000; AID 1688, 2009; active = well fitted curve in the direction sought with a large enough effect; inconclusive = small, poorly fitted or top-dose-only effect, or another doubt; inactive = no such curve, though single readings can be large; an effect the other way counts as inactive or inconclusive; also: nearly all actives have a fitted effect of over 60% in size
#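 Aggregate formation scored by laser-scanning cytometer (488 excitation, 500–530 emission) in lysed PC12 cells expressing Q103-GFP after 100 nM tebufenozide induction; library tested in dose series, with ATPLite reagent added in the multiplex.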
# KDM4E inh: qHTS Assay for Inhibitors of Human Jumonji Domain Containing 2E (JMJD2E) | hit rate 1.6% among 230,000 | Potency, µM (doses to about 57.1 µM), actives largely listed as inhibitors | JMJD2E catalytic domain, FDH-coupled NADH fluorescence (FDH is formaldehyde dehydrogenase); also: nearly all actives have a fitted effect of over 50% in size
# LMNA splice mod: qHTS Assay for Modulators of Lamin A Splicing; HeLa LMNA splicing GFP/RFP minigene ratio, 48 h; Potency, µM (top dose mostly 46.1 µM), hits mostly inhibitors; hit rate 0.01% among 200,000; active = well fitted inhibition curve with a large enough effect in the signal ratio, with a control signal flat, not every such curve was filed as active; inconclusive = small, poorly fitted or top-dose-only effect, or effect the other way, or a change in a side signal; the % refers to the signal ratio
#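 S3 HeLa cells stably expressing lamin A-EGFP splicing minigene plus DsRed2, 600 cells/well, 48 h compound exposure at 37C. Laser-scanning cytometry; analysed as GFP (500-530 nm)/RFP (575-640 nm) total intensity ratio; 0.5% DMSO vehicle.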
# Numbers stand for hits; – = inactive; ? = inconclusive; · = no result given; ! = not active in a repeat; [ ] = another dose, or the depositor's remark. Unless noted, calls follow the shape of the dose curve; as a rule, active = well fitted inhibition curve with a large enough effect (not every such curve was filed as active); inconclusive = small, poorly fitted or top-dose-only effect, or another doubt; inactive = no such curve, though single readings can be large or run the other way.
SMILES,HPGD inh,ALDH1A1 block,HTT ATP protect,HTT aggregate,KDM4E inh,LMNA splice mod
O=C(Nc1cccn(Cc2c(F)cccc2Cl)c1=O)NC1CCCCC1,·,25.1µM,–[10 µM],–[9.22 µM],?,·
COc1ccccc1CNC(=O)C1CC(=O)N(c2ccc(C)c(C)c2)C1 (centres undefined),–,6.31µM,–[0.074 µM],–,–,–
Cc1cc(C(=O)Nc2sc3c(c2C#N)CCCC3)no1,28.2µM,11.2µM,–[10 µM],–,–,–
O=c1[nH]c2cc3c(cc2cc1C(c1nnnn1C1CCCC1)N1CCCc2ccccc21)OCCO3 (centres undefined),–,–,–[10 µM],–,–,–
O=C(O)CC[C@H](NC(=O)c1ccccc1C(=O)O)C(=O)O,–,–,·,·,–,?
Cc1ccc2cc3cc(C(=O)N4CCCCC4C)oc3nc2c1 (centres undefined),15.8µM,?,–,–,?,–
CCOC(=O)C1=C(CC)Nc2ccccc2N/C1=N\S(=O)(=O)c1ccc2ccccc2c1,·,–,·,?,–,·
S=c1[nH]nc([C@@H]2C[C@H]2c2ccccc2)n1-c1ccccc1,25µM,?,·,–,–,–
COc1ccc(-c2noc(CN3CCOCC3)n2)cc1OC,–,22.4µM,–,–,–,–
CC(C)=NO[C@@H](C)CN1CCCc2nc(C)c(C)cc21,·,?,–[10 µM],·,·,·
Cc1ccccc1CSc1nc2c(c(=O)[nH]1)CCC2,3.5µM,–,–,–,–,?
Cc1nc2ccccc2n1CC(O)COc1ccc(Br)cc1 (centres undefined),·,–,–[10 µM],–[9.22 µM],–,–
CC(=O)Nc1ccc(S(=O)(=O)Nc2nc3ccc(C)cc3s2)cc1,–,–,–,–,–,–
O=C(Cn1nnc(-c2ccc(Cl)cc2)n1)NCCC1=CCCCC1,–,–,–,–,–,–
CCCn1c(-c2ccc(F)cc2)nc2c(NC(C)CN(C)C)nc(C)nc21 (centres undefined),–,?,–,·,?,·
O=C(Nc1ccc(F)c(Cl)c1)C1CCN(S(=O)(=O)c2ccc3[nH]c(=O)ccc3c2)CC1,·,·,·,·,·,–
CC(=O)Nc1ccc(S(=O)(=O)NC2(C(F)(F)F)C(=O)Nc3c2c(=O)n(C)c(=O)n3C)cc1 (centres undefined),20µM,?,–,–,–,–
O=C(CSc1n[nH]c(-c2ccccc2)n1)Nc1ncccn1,·,–,–,–[9.22 µM],–,–
CC(C)(C)c1ccc(S(=O)(=O)NCc2ccc(C(=O)N3CCOCC3)cc2)cc1,–,11.2µM,–[10 µM],–,–,–
O=C(O)[C@H]1C[C@@H](CP(=O)(O)O)CCN1,–,?,–,–,–,·
CS(=O)(=O)N1CCN(c2ccccc2NC(=O)C(c2ccccc2)c2ccccc2)CC1,–,6.31µM,–,–,–,–
O=C(Nc1c(C(=O)O)oc2ccc(Br)cc12)c1ccccc1,?,28µM,–,–,–,–
O=c1c(-c2ccc(Cl)cc2)nc2cnc(N3CCNCC3)nc2n1Cc1ccc(F)cc1,?,?,–,·,·,·
Cc1cccc(NC(=O)COC(=O)CCc2ccc(S(=O)(=O)N3CCOCC3)cc2)c1C,·,3.5µM,–,–[9.22 µM],–,·
O=C(Cn1nnc(-c2ccccc2)n1)N/N=C/c1cc([N+](=O)[O-])ccc1O,14µM,?,–[10 µM],–,–,–
SMILES,HPGD inh,ALDH1A1 block,HTT ATP protect,HTT aggregate,KDM4E inh,LMNA splice mod
COCc1cc(CN2CCN(C)CC2)c(O)c2ncccc12,–,–,–[10 µM],–,–,–
COc1c(O)ccc2c1CN1CCc3cc4c(cc3[C@@H]1C2)OCO4,–,–[13.5 µM],–[10 µM],·,·,·
Cc1cccc(-c2nc3scc(CCNS(=O)(=O)c4ccc(Oc5ccccc5)cc4)n3n2)c1,·,·,·,·,·,–
CCOc1ccc2nc(SC3CC(=O)N(c4ccc(C)cc4)C3=O)sc2c1 (centres undefined),–,2.24µM,–[10 µM],?,–,–
O=C(O)CCN1C(=O)/C(=C\c2ccc(-c3nc4ccccc4s3)o2)SC1=S,16µM,?,?,·,–,–
CN(CCCNC(=O)c1cn(C)c2ccc(S(=O)(=O)N(C)C)cc2c1=O)c1ccccc1,–,?,–,–,–,?
CCOC(=O)C1=C(C)N(c2ccc(C)cc2)C(=O)/C1=C\c1ccc(O)c(OC)c1,·,·,–[10 µM],–[9.22 µM],2.24µM,·
Cc1nnc(NC(=O)CSc2ccc(-c3ccco3)nn2)s1,·,7.1µM,–,–,?,·
COc1cc(OC)cc(C(=O)NNC(=S)Nc2ccccc2OC)c1,–,22µM,·,–,–,–
O=C(NC1CCCCC1)N1CCc2ccccc2C1,·,–,–[10 µM],–[9.22 µM],–,–
CCN(CC)c1ccc(/C=N/NC(=O)OC)c(O)c1,?,?,–,–,13µM,–
CC1(C)Cc2c(C#N)c(NCc3ccco3)nc(-c3ccco3)c2CO1,?,?,–[10 µM],1µM,?,–
COC(=O)CC[C@@H](C)[C@H]1CC[C@H]2[C@@H]3CC[C@@H]4C[C@H](O)CC[C@]4(C)[C@H]3C[C@H](O)[C@]12C,–,–,–[1.9 µM],·,–,·
O=c1cc(-c2ccc([N+](=O)[O-])cc2)c2ccc(O)cc2o1,·,–,–,–,–,?
Nc1nnc(Cc2cccc(Br)c2)s1,·,·,–[10 µM],–[9.22 µM],–,·
CCOc1ccccc1NC(=O)CSc1nnc(-c2ccco2)o1,–,–,–,–,–,–
CCCCS(=O)(=O)/C=C\C=C/S(=O)(=O)CCCC,25µM,4µM,–[10 µM],?,–,?
COc1ccc(C(=O)C2CCCN(Cc3ccc(Sc4nncn4C)o3)C2)cc1F (centres undefined),·,–,?,–[9.22 µM],–,–
COc1ccc(N2CCN(C(=O)c3c(C)oc4ncnc(N5CCCCC5)c34)CC2)cc1,·,·,·,·,·,–
COc1cccc(OC)c1C(=O)NC(=S)NNC(=O)[C@H]1C[C@@H]1c1ccccc1,·,–,–[10 µM],–[9.22 µM],?,·
CCCOc1ccc(N2C(=O)CC(N3CCN(CCN=CC4=C(O)CC(C)(C)CC4=O)CC3)C2=O)cc1 (centres undefined),·,?,–[10 µM],–[9.22 µM],–,·
CN1CCN(C(=O)C2=C[C@@H](C3CCCCC3)C[C@@H](OCCCCO)O2)CC1,·,?,–[10 µM],–[9.22 µM],–,·
Cc1ccc(Oc2ccccc2/C=N/O)cc1,–,–,–[10 µM],–,–,?
Fc1ccccc1CSc1nnc(-c2cccnc2)o1,·,–,–,–,–,·
COC(=O)[C@@H]1C[C@@]2(O)[C@H](O)[C@H](O)[C@H](O)C[C@H]2N1Cc1ccc(-c2ccccc2)cc1,–,?,–,–[9.22 µM],8.91µM!,·
O=C(c1cc(C(F)(F)F)cc(C(F)(F)F)c1)N1CCC2(CCN(Cc3ccncc3)CC2)CC1,–,–,?,·,·,·
COC(=O)C1=C(C)NC(=S)N(C(C)=O)C1c1ccccc1 (centres undefined),–,25µM,–[1.9 µM],–,–,–
CC(C)CC(=O)NC1(C(F)(F)F)C(=O)N(CC(C)C)C2=C1C(=O)CC(C)(C)C2 (centres undefined),–,–,–[10 µM],–,–,–
CC(=O)c1ccccc1NC(=O)Cn1c(=O)cnc2ccccc21,–,1.8µM,–[10 µM],–,?,?

# Screens: PubChem BioAssay, National Center for Advancing Translational Sciences (NCATS)
